This excerpt belongs to a sample that is enriched for hits.
TDP1 cell CPT: DT40-hTDP1 cell growth loss with CPT; chicken DT40 Tdp1-/-;hTDP1 cells + 20 nM CPT, ATP luminescence, 48 h; Potency, µM (series often up to 46.2 µM), without a hit: at the highest dose activity change, negative = growth inhibition, most hits filed as inhibitors; actives 12% (n = 420,000); AID 686979; note: potency is the fitted concentration of half-maximal effect; nearly all actives have a fitted effect of over 55% in size
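Chicken DT40 Tdp1-/- cells stably complemented with human TDP1 were seeded at 400 cells/well in medium containing 20 nM camptothecin, exposed to pin-transferred compounds, and grown at 37 °C for at least 48 hr. Viability was read as ATP luminescence.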
TDP1 cell noCPT: qHTS for Inhibitors of human tyrosyl-DNA phosphodiesterase 1 (TDP1): qHTS in cells in absence of CPT | actives 15% (n = 420,000) | Potency, µM (doses to about 46.2 µM), without a hit: at the top dose activity change, negative = growth inhibition, most hits filed as inhibitors | DT40 Tdp1-/- hTDP1 cells, no CPT, ATP luminescence, 48 h | AID 686978, 2013; note: potency is the fitted concentration of half-maximal effect; nearly all actives have a fitted effect of over 55% in size
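Seeded 400 DT40-hTDP1 cells/well (vehicle DMSO, no 20 nM CPT); pinned compounds; ≥48 hr at 37 °C; CellTiter-Glo luminescence as viability measure.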
HT1080-NT tox: kills 2HG-producing HT-1080-NT fibrosarcoma cells; HT-1080-NT fibrosarcoma viability, CellTiter-Glo ATP luminescence, 48 h; actives 1.6% (n = 360,000); Potency, µM (doses to about 46.1 µM), without a hit: at the highest dose activity, negative = less viability, most hits filed as cytotoxic;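 note: NT is the 2HG producing partner of a matched IDH1 knockdown line; potency is the fitted concentration of half-maximal effect; 0% = DMSO-treated cells and -100% = media-only wells without cells; nearly all actives have a fitted effect of over 55% in size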
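Luminescent CellTiter-Glo readout after 48 hours of compound exposure at 37 degrees C defined viability of HT-1080-NT cells. Activity was normalized to DMSO wells and cell-free media wells; concentration-response curves were fitted and assigned curve classes.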
IL1B secr inh: inhibitors of inflammasome signaling (IL-1 beta secretion). activity change, % at 57.5 µM. actives 4.7% (n = 360,000). THP-1 LPS/ATP IL-1B secretion, AlphaLISA, 16 h; stronger effect = lower value. AID 743279; in the data active = activity change below about -50%; inconclusive = mostly about -30% to -49%
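THP-1 cells pretreated 1 hr with compounds (up to 57.5 uM final), then stimulated with LPS (250 ng/mL final) plus ATP (1.25 mM final); secreted IL-1B measured by AlphaLISA after 16 hr, decreased signal indicating inhibition.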
HT1080 IDH1KD tx: toxicity to HT-1080 IDH1 knockdown cells (counter line); AID 686971; actives 2% (n = 360,000); HT-1080 IDH1 knockdown viability, ATP luminescence, 48 h; Potency, µM (doses to about 46.1 µM), without a hit: top-dose activity, negative = toxicity, usual class: cytotoxic;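 note: potency is the fitted concentration of half-maximal effect; 0% = DMSO wells and -100% = cell-free medium wells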
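After a 2 h attachment period, IDH1KD HT-1080 cells took pin-transferred compound for 48 h at 37 °C; ATP-based luminescence after 10 min room-temperature reagent incubation reported viability.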
12-LOX inh: ALOX12 (human) lipoxygenase inhibition; Potency, µM (top dose mostly 108 µM), for the others: at the top dose activity change, negative = inhibition, actives largely listed as inhibitors; AID 1671190; actives 1.1% (n = 580,000); purified 12hLO, xylenol orange hydroperoxide absorbance; P18054; note: potency is the fitted concentration of half-maximal effect
Target sequence (P18054 whole entry, looked up): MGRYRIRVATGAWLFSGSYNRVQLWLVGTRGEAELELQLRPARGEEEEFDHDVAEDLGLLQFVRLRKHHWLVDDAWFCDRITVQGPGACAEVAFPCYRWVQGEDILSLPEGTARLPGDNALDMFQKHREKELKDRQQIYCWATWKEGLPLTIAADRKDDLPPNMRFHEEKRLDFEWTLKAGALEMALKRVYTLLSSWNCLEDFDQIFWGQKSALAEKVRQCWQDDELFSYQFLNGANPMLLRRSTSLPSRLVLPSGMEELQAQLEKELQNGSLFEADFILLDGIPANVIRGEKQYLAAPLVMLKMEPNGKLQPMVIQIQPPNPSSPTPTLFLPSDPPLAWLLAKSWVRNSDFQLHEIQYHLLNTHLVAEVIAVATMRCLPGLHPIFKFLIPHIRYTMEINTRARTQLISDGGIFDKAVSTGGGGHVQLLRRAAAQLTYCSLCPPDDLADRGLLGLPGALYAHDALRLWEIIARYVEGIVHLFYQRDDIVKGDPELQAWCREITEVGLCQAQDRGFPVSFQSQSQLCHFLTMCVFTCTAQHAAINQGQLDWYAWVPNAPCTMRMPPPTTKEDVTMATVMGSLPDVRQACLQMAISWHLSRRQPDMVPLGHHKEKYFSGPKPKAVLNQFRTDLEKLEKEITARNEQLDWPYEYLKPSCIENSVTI
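Purified human 12hLO (150 nM final) in 25 mM Hepes, 0.01% Triton X-100, pH 7.0 was preincubated 15 min at room temperature with compound. Then 40 uM arachidonic acid was added, 30 min. Hydroperoxide was read by Fe-XO absorbance ratio 573/405 nm.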
The depositor's hits bear a star; ? = inconclusive; nt = not tested or not shown; [ ] = remark or other dose. Unless noted, calls come from the whole dose curve; as a rule, active = well fitted curve in the direction sought with a large enough effect; inconclusive = small, poorly fitted or top-dose-only effect, or another doubt; inactive = no such curve, though single readings can be large; an effect the other way counts as inactive or inconclusive. Unless noted, % is set by controls: 0 for no effect and ±100 for the full control effect.

SMILES	TDP1 cell CPT	TDP1 cell noCPT	HT1080-NT tox	IL1B secr inh	HT1080 IDH1KD tx	12-LOX inh
CCCOc1ccc(CSC(=N)N)cc1C(=O)OC	?	?	-10%	-57*	-10%	12%
CCOC(=O)c1[nH]c(C)c(C(=O)OC(C)C(=O)Nc2ncc(Cl)cc2Cl)c1C (centres undefined)	18µM*	?	-24%	-17	-29%	-4%
CCCNC(=O)C1=CC(c2cccs2)=NS(=O)(=O)N1C	nt	nt	nt	nt	nt	4%
CCc1ccc(NC(=O)CC2C(=O)N(c3ccc(F)cc3)C(=O)N2Cc2ccc(F)cc2)cc1 (centres undefined)	13µM*	?	nt	nt	nt	-27%
Nc1ccnn1C1CCCCC1	nt	nt	nt	nt	nt	-2%
CN(C)CCCn1c(=O)n(Cc2ccco2)c(=O)c2c3c(sc21)CCCCC3	?	?	?	nt	?	8%
Cn1c(C(=O)N2CCN(Cc3ccc4c(c3)OCO4)CC2)cc2c(=O)n(C)c3ccccc3c21	?	?	-28%	-27	-18%	?
CC(C)Oc1ccc2ccccc2c1CN1C[C@H](O)C[C@H]1C(=O)O	nt	nt	nt	nt	nt	-7%
CN(Cc1ccccc1)C(=O)c1ncn(Cc2ccccc2)c1C(=O)N(C)Cc1ccccc1	?	18µM*	0%	-3	-1%	4%
COc1ccc(-c2nc3ccc(C)cn3c2Cc2ccc(C)cc2)cc1OC	23µM*	15µM*	-22%	-19	-27%	?
O=C(Nc1ccccc1Cl)c1cc2ccccc2o/c1=N\O	?	10µM*	-9%	4	2%	1%
Cc1cccc(C(=O)N2CCN(Cc3ccc(-c4cccc(F)c4)s3)CC2)n1	nt	nt	nt	nt	nt	31%
CCOc1ccc(N2C(=O)c3[nH]nc(-c4ccc(OC)cc4)c3C2c2cccs2)cc1 (centres undefined)	23µM*	26µM*	nt	nt	nt	?
Cn1c(=O)c([N+](=O)[O-])c(N2CCN(Cc3ccc4c(c3)OCO4)CC2)c2ccccc21	13µM*	8.2µM*	-18%	-22	-16%	0%
COC(=O)c1ccc(NC(=O)N2CCC3(CC2)CC(N2CCCC2)CCO3)cc1 (centres undefined)	nt	nt	nt	nt	nt	32%
CC12CCC(C(=O)O/N=C3\CC4CCC3(C)C4(C)C)(CC1=O)C2(C)C (centres undefined)	nt	nt	nt	nt	nt	5%
O=C1CC(Nc2ccc(N3CCOCC3)cc2)C(=O)N1c1ccccc1F (centres undefined)	1%	11%	7%	-9	0%	16µM*
Cc1ccc2c(CC(=O)NCc3ccco3)coc2c1C	13µM*	12µM*	5.2µM*	60	7.3µM*	-15%
Cc1cccc(Cn2c(=O)c3c(nc(-n4nc(C)cc4C)n3CC(C)C)n(C)c2=O)c1	nt	nt	nt	nt	nt	7%
CC(C)S(=O)(=O)N1CCC2(CC1)CC(N1CCN(c3ccccn3)CC1)CCO2 (centres undefined)	nt	nt	nt	nt	nt	36%
Cc1ccc(C(=O)N2CCN(c3ccc4c(c3)C3CC4CCN3C(=O)OCc3ccccc3)CC2)cc1 (centres undefined)	16µM*	15µM*	?	-4	?	?
CCOC(=O)c1cnc2c(ccc3ccccc32)c1Nc1ccc(OCC)cc1	?	-27%	nt	nt	nt	-3%
CCc1nc2c(OCc3c(C)noc3C)cccn2c1N(C)C(=O)C(C)C	?	?	17%	6	12%	nt
Cc1ccc(S(=O)(=O)N/N=C/c2c(F)cccc2Cl)cc1	16µM*	?	7%	16	9%	-20%
Cc1ccccc1Nc1c(-c2ccc(Cl)s2)nc2ccccn12	-5%	?	-3%	nt	-3%	nt
SMILES	TDP1 cell CPT	TDP1 cell noCPT	HT1080-NT tox	IL1B secr inh	HT1080 IDH1KD tx	12-LOX inh
Cc1ccc(C)c(S(=O)(=O)Nc2nc3ccccc3nc2NCc2ccccc2)c1	nt	nt	nt	nt	nt	-39%
Cc1ccc2nc(N(CCCN(C)C)C(=O)c3ccc(Br)s3)sc2c1	?	23µM*	?	-79*	?	?
NC(=O)CCN1CCN(S(=O)(=O)c2ccc(F)c(Cl)c2)CC1	nt	nt	nt	nt	nt	1%
Cc1ccc(NC(=O)CCc2nc3sc4c(c3c(=O)[nH]2)CCCC4)nc1	3%	-28%	3%	24	1%	nt
CCCC(=O)N(CCN(Cc1ccccc1)C(=O)CCC)Cc1ccccc1	?	23µM*	-4%	-17	-14%	64%
COc1ccccc1N(C(=O)c1snc(C(N)=O)c1N)C(C(=O)NCc1ccccc1)c1ccc(C)o1 (centres undefined)	?	?	-9%	-73*	-12%	-24%
CC(=O)c1ccc(-c2nnc(CCC(=O)N(C)Cc3cccc4cnccc34)o2)s1	-21%	-26%	-10%	-1	-4%	-8%
O=C(c1cc(-c2ccco2)nn1-c1cccc(Cl)c1)N1CCCCC1	16µM*	16µM*	?	0	1%[9.24 µM]	?
CN(CCOc1ccc(Cl)cc1)C(=O)c1cc(-c2ccco2)nc2ccccc12	?	?	-5%	-81*	-14%	?
CCOC(=O)Cc1c(C)nc2c(-c3ccccc3)cnn2c1C	?	-23%	-3%	0	-10%	8%
COc1cc(NC(=O)CCn2ccnc2)cc(OC)c1OC	nt	nt	nt	nt	nt	9%
Cc1ccc(SC(C)C(=O)NC2CCCC2)c(C)c1 (centres undefined)	nt	nt	nt	nt	nt	-3%
CC1=C(C(N)=O)C(c2ccccc2F)n2nc(-c3ccc(Cl)cc3)nc2N1 (centres undefined)	-15%	-16%	nt	nt	nt	?
O=C(CSc1nnc(C2CCCCC2)n1Cc1ccccc1)NCc1ccco1	16µM*	16µM*	0%	-20	0%	0%
C/C=C/CSc1nc2c(c(=O)[nH]c(=O)n2C)n1CCOC	nt	nt	nt	nt	nt	-7%
CC(=O)Nc1ccc(SC[C@H](c2ccccc2)N2CCN(CCc3ccccc3)CCC2=O)cc1	nt	nt	nt	nt	nt	-5%

Screening data: PubChem BioAssay, National Center for Advancing Translational Sciences (NCATS)
